Molecules are shown by their SMILES.

Data on 37 molecules can be found in the supplement of paper PMC12067926.

In this assay the test system is Pseudomonas 3 (Pseudomonas mandelii). The assay is described as follows: relative growth (AUC of 72 h growth curve relative to DMSO control, dAUC) (ratio); higher = more growth (less inhibition), active = hit call of the paper. As to conditions: 20 µM;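 active = growth AUC significantly below the DMSO wells by Dunnett test; inactive = the rest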. The procedure, abridged:
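Cultures grown to carrying capacity in Luria–Bertani medium, drawn from Icelandic stream sediment and Silwood Park soil isolates and whole sediment communities, were diluted 1:100 into 96-well plates with each chemical at 20 µM (1% DMSO) and read at A600 hourly for 72 h. The spline-integrated area under the growth curve, divided by the mean of the DMSO controls, is reported as relative growth (dAUC). Values are means of three biological replicates.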
Turning to `CNC(=O)CSP(=S)(OC)OC`, the relative growth is 1.02 (inactive). Under `N#CCNC(=O)c1cnccc1C(F)(F)F` stands 0.97 (inactive); under `COP(=O)(OC)OC=C(Cl)Cl`, 1.04 (inactive); under `CCc1cc(C)cc(CC)c1-c1c(OC(=O)C(C)(C)C)n2n(c1=O)CCOCC2`, 1.01 (inactive). Consider `CCOc1ccc(C(C)(C)COCc2cccc(Oc3ccccc3)c2)cc1`, for which the relative growth was 1.02 (inactive). Under `COc1ncc(F)c2nc(S(=O)(=O)Nc3c(F)cccc3F)nn12` stands 1.01 (inactive). For the molecule `O=[N+]([O-])c1cc(C(F)(F)F)c(Cl)c([N+](=O)[O-])c1Nc1ncc(C(F)(F)F)cc1Cl`, the relative growth was 0.00358 (active). For the molecule `COP(=S)(OC)Oc1ccc(SC)c(C)c1`, the relative growth is 1.01 (inactive). The figure for `CCCCCCCCCCCCNC(=N)N` is 0.902 (inactive); for `CC(C)NC(=O)N1CC(=O)N(c2cc(Cl)cc(Cl)c2)C1=O` it is 0.906 (inactive); for `CCCCOC(=O)[C@H](C)Oc1ccc(Oc2ccc(C#N)cc2F)cc1` it is 1.07 (inactive). As to `CCc1cccc(C)c1N(C(=O)CCl)[C@@H](C)COC`, the relative growth is 1 (inactive). Consider `CC(C1CC1)C(O)(Cn1cncn1)c1ccc(Cl)cc1` (configuration not stated), for which the relative growth was 0.971 (inactive). Take `CC(COc1ccc(Oc2ccccc2)cc1)Oc1ccccn1` (configuration not stated): the relative growth is 1.01 (inactive). With `CCNc1nc(Cl)nc(NC(C)C)n1`, the relative growth was 0.996 (inactive).

Turning to `N#C/N=C1\SCCN1Cc1ccc(Cl)nc1`, the relative growth is 1.02 (inactive).

Consider `CCCC1COC(Cn2cncn2)(c2ccc(Cl)cc2Cl)O1` (configuration not stated), for which the relative growth was 1 (inactive). The figure for `COc1cc(C)c(C(=O)c2c(OC)ccc(Br)c2C)c(OC)c1OC` is 1 (inactive). As to `C/C(=N\C#N)N(C)Cc1ccc(Cl)nc1`, the relative growth was 0.987 (inactive). In the case of `CCCCN(CCCC)SN(C)C(=O)Oc1cccc2c1OC(C)(C)C2`, the relative growth was 1.07 (inactive). Consider `N#Cc1c(Cl)c(Cl)c(Cl)c(C#N)c1Cl`, for which the relative growth was 0.967 (inactive). In the case of `Cc1nc(N(C)C)nc(OC(=O)N(C)C)c1C`, the relative growth is 0.978 (inactive). Consider `CC(C)CC(C)c1sccc1NC(=O)c1cn(C)nc1C(F)(F)F` (configuration not stated), for which the relative growth is 1.05 (inactive).

Take `Fc1ccc(Oc2ccnc3cc(Cl)cc(Cl)c23)cc1`: the relative growth is 1.06 (inactive).

Turning to `CC1(C)C(C=C(Cl)Cl)C1C(=O)OCc1cccc(Oc2ccccc2)c1` (configuration not stated), the relative growth is 1 (inactive). For `Oc1ccccc1-c1ccccc1`, the relative growth is 1.01 (inactive).

On to `CCC(C)c1ccccc1OC(=O)NC` (configuration not stated), for which the relative growth is 1.07 (inactive). Take `CN/C(=N\[N+](=O)[O-])NCc1cnc(Cl)s1`: the relative growth was 1.01 (inactive). Take `O=C(O)c1nc(Cl)ccc1Cl`: the relative growth was 1 (inactive). With `CC1(C)[C@H](/C=C(\Cl)C(F)(F)F)[C@@H]1C(=O)OC(C#N)c1cccc(Oc2ccccc2)c1` (some centres not stated), the relative growth is 1.05 (inactive). With `O=C(NC(=O)c1c(F)cccc1F)Nc1ccc(OC(F)(F)C(F)OC(F)(F)F)c(Cl)c1` (configuration not stated), the relative growth is 0.99 (inactive). Take `O=C1C=C(N(Cc2ccc(Cl)nc2)CC(F)F)CO1`: the relative growth is 1.06 (inactive).

On to `O=C(O)COc1ccc(Cl)cc1Cl`, for which the relative growth is 1.04 (inactive). Consider `COc1ccc(C(=CC(=O)N2CCOCC2)c2ccc(Cl)cc2)cc1OC` (mixture of isomers), for which the relative growth was 1.03 (inactive). As for `CCN(CC)c1nc(C)cc(OP(=S)(OC)OC)n1`, the relative growth was 1 (inactive). As for `Oc1ccc(Cl)cc1Cc1cc(Cl)ccc1O`, the relative growth is 0.8 (active). For `N#CC(CCc1ccc(Cl)cc1)(Cn1cncn1)c1ccccc1` (configuration not stated), the relative growth is 0.992 (inactive).
